What all share (experiment): log2 ratio of Biotin-Ahx-Ub-VS probe labelling (fragment/DMSO); higher = less target engagement (more negative = stronger competition), active = hit call of the paper (q ≤ 0.05, log2 ratio ≤ -1)
What all share (settings): compound concentration: 200 uM; treatment time: 3 h

One assay has as its target T1, OTUD6B (UniProt Q8N6M0).
T1 sequence (whole entry): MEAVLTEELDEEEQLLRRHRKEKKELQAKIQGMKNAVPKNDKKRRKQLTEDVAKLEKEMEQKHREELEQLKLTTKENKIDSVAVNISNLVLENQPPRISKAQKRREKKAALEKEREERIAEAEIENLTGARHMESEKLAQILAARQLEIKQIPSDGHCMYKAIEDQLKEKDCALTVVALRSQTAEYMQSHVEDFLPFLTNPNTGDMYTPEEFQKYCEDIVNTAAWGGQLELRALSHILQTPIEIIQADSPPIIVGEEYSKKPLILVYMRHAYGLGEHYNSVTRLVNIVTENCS
The essentials: (§1)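 HEK293T lysate in Tris/CHAPS/IGEPAL buffer with protease inhibitors (495 µg per sample) was given fragment at 200 µM or vehicle for 3 h, in triplicate. It then received Biotin-Ahx-Ub-VS at 0.5 µM final for 1 h. Labelled DUBs were NeutrAvidin-enriched, digested with LysC and trypsin, and run by diaPASEF LC-MS/MS. Values are average log2 fragment/vehicle ratios by unpaired t-test on global-median-normalised Spectronaut quantities of proteins with ≥2 unique peptides.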

For another assay, the target named is T2, OTUD7B (UniProt Q6GQQ9).
T2 sequence (whole entry): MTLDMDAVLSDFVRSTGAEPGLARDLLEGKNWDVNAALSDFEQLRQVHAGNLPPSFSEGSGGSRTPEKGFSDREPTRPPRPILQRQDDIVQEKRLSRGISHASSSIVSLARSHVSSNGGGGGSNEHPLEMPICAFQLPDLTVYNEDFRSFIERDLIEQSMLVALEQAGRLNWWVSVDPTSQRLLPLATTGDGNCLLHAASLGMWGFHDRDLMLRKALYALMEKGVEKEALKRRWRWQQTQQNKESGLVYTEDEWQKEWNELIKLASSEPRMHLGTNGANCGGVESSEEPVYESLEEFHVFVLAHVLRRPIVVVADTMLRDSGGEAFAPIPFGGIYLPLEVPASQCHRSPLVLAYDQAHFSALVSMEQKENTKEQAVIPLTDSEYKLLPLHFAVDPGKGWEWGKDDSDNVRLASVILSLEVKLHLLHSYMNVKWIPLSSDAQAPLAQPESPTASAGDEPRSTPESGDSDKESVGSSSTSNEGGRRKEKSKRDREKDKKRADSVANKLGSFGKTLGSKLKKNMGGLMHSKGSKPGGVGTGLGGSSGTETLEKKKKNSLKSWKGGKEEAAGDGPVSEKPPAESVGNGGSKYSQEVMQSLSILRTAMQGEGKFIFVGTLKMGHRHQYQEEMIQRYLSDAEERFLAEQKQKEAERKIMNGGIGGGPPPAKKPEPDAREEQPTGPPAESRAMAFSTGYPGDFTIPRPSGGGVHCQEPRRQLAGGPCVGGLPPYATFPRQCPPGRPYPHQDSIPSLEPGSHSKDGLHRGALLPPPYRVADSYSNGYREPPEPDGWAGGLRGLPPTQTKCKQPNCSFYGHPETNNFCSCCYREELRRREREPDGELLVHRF
A digest of the protocol: as §1

The target in a further assay is PRPF8 (UniProt Q6P2Q9). A digest of the protocol:
as §1

The target in another assay is T3, PSMD7 (UniProt P51665).
T3 sequence (whole entry): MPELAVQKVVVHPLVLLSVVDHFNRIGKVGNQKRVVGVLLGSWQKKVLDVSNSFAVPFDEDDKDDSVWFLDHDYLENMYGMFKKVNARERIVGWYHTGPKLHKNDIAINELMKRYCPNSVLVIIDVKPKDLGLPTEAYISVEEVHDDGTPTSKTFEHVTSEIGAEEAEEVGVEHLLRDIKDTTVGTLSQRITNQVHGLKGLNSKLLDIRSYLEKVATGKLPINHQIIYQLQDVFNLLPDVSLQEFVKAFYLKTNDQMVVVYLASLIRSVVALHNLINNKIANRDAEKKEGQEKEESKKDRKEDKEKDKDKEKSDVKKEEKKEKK
The essentials:
as §1

A further assay concerns the target UCHL1 (UniProt P09936). A digest of the protocol: as §1
The target of the next assay is T4, UCHL3 (UniProt P15374).
T4 sequence (whole entry): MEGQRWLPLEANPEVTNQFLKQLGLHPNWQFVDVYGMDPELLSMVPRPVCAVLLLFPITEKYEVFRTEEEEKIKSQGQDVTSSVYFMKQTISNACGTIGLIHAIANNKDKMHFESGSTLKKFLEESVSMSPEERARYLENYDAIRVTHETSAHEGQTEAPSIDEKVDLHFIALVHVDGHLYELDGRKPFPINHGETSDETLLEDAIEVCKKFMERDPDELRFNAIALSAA
A digest of the protocol: as §1

A further assay has as its target T5, UCHL5 (UniProt Q9Y5K5).
T5 sequence (whole entry): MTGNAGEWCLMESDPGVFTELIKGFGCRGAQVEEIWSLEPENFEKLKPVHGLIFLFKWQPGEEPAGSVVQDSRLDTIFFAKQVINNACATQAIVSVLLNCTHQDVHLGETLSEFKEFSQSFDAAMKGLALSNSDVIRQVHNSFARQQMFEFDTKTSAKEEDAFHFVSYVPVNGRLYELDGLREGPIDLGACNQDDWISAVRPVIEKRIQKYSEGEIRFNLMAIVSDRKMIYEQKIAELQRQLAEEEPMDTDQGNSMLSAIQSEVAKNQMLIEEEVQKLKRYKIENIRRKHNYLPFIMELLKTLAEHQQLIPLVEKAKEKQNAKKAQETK
A digest of the protocol: as §1

A further assay addresses USP10 (UniProt Q14694). The essentials: as §1
Another assay concerns the target T6, USP15 (UniProt Q9Y4E8).
T6 sequence (whole entry): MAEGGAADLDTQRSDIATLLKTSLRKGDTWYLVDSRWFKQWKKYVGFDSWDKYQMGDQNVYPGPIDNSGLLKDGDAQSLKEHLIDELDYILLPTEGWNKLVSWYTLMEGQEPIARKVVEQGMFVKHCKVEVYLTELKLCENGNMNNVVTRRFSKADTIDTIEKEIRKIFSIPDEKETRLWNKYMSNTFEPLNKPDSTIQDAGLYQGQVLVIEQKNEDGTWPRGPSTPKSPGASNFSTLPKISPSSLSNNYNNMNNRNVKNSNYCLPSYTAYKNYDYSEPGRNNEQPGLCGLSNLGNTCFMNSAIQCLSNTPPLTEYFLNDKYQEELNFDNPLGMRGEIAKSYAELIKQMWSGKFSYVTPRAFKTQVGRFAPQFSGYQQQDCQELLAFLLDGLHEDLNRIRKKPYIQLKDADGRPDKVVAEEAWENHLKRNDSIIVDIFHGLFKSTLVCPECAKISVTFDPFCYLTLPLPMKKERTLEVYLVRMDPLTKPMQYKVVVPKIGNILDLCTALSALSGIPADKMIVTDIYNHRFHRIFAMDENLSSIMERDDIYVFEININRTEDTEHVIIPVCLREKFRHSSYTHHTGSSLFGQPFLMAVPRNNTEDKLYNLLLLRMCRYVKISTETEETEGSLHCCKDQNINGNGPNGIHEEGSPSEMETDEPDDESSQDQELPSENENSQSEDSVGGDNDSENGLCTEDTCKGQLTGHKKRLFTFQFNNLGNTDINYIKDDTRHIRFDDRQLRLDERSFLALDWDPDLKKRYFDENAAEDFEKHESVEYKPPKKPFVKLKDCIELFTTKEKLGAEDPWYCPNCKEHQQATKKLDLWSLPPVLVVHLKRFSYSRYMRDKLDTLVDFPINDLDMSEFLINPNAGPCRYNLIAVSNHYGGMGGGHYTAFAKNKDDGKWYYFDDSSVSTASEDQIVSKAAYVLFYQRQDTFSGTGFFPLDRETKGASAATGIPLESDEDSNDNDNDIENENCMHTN
The essentials: as §1

The next assay has as its target USP16 (UniProt Q9Y5T5). The essentials:
as §1

Values without a mark were called inactive.

Chain of USP16 (Q9Y5T5 whole entry, looked up): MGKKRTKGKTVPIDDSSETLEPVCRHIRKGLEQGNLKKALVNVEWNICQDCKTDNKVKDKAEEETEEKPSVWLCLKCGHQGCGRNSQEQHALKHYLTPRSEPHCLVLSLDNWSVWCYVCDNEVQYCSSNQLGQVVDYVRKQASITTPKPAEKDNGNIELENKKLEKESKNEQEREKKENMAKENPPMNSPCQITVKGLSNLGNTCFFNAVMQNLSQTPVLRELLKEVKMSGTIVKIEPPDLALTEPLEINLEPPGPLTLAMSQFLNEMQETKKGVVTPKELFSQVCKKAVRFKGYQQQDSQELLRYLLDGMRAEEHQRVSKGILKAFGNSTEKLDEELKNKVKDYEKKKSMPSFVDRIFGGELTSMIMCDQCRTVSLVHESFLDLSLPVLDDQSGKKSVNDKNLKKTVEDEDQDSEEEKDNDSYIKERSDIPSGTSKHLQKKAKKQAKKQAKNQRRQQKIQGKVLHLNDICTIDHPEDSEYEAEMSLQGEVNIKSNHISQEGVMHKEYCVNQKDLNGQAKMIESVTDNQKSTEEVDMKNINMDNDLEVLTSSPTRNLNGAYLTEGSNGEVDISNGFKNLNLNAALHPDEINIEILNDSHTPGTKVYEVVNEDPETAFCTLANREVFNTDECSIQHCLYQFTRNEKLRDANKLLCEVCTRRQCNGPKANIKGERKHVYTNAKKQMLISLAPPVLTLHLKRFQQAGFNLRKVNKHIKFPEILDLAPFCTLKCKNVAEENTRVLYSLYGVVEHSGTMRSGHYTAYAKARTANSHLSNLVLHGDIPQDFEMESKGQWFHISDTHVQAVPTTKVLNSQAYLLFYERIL
Chain of USP10 (Q14694 whole entry): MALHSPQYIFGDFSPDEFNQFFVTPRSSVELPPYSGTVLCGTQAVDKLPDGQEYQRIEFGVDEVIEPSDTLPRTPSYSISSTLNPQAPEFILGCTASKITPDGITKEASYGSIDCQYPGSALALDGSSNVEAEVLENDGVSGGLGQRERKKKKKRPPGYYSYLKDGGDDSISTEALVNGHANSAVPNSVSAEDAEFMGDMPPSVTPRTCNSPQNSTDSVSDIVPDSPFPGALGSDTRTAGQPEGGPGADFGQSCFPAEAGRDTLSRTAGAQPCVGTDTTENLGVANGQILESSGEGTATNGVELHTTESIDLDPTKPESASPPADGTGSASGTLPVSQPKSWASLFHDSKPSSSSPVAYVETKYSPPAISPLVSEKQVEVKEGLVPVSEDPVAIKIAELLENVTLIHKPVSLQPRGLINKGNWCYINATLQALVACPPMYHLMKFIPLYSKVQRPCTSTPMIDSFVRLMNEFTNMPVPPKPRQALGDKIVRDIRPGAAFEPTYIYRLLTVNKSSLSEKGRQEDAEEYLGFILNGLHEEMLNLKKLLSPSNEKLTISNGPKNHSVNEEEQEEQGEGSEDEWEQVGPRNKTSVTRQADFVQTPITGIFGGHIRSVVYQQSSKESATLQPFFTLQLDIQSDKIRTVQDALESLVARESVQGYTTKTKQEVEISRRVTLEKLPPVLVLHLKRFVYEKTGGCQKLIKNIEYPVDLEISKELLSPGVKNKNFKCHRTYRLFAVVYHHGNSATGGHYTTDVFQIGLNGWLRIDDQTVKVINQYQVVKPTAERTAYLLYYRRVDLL
Chain of UCHL1 (P09936 whole entry, looked up): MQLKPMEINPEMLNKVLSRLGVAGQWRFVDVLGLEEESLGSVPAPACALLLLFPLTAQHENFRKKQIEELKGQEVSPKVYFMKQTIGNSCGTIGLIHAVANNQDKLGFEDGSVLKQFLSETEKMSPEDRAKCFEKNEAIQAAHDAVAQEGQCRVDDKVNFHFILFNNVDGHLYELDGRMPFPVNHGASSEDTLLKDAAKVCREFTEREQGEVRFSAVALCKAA

`O=C(CCl)NC1CCS(=O)(=O)c2ccccc21` (stereo not given): the “log2 ratio of Biotin-Ahx-Ub-VS probe labelling” value in the assay with OTUD6B was -0.258; with OTUD7B it was -1.79 (active); with PRPF8 it was -0.00882; with PSMD7, -0.335; with UCHL1, -1.81 (active); with UCHL3 it was 0.125. Moreover, the “log2 ratio of Biotin-Ahx-Ub-VS probe labelling” value with UCHL5 is -0.554; in the assay with USP10 it was 0.0657; with USP15 it was -0.242; with USP16, -0.0991.

The values are drawn from the supplement of paper PMC11732987, “Enantioselective OTUD7B fragment discovery through chemoproteomics screening and high-throughput optimisation” (Communications Chemistry, 2025).
